# Results from PubChem BioAssay AID651658 (Broad Institute, 2012).
# The whole screen tested about 340,000 compounds, of which about 5,100 (1.5%) were called active. Many of the other results were omitted from the sample, so actives are more common in it than they were. Unmarked numbers belong to inactive results.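 Rule for the calls: active = mean Tm shift, scaled 0 neutral to 100 positive control, at about 1.3% or above, every replicate too (limit read from the data); inconclusive = no clear call, values can overlap the other calls; inactive = the rest.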
# Molecular target: Fibroblast growth factor 22 (Homo sapiens) (UniProt Q9HCT0)
# Assay: binders of human FGF22 protein, primary screen, FGF22 synaptogenesis inhibitor project, biophysical, thermal shift, single point (AID 651658)
# Conditions: recombinant FGF22 thermal shift, SYPRO orange fluorescence; at 9.99 µM; stronger effect = higher value; percent of sucrose octasulfate shift, DMSO zero
# Sequence of Fibroblast growth factor 22 (Homo sapiens) (Q9HCT0 whole entry, looked up): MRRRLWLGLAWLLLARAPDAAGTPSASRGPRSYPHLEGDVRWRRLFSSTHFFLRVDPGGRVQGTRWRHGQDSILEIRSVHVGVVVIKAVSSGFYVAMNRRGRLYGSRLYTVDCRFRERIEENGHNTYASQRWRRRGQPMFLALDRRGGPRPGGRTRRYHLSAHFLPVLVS
row,SMILES,"activity (Tm shift, normalised)"
1,O=C(Nc1ccccc1)N1C[C@@H]2[C@H](c3ccccc31)[C@H](CO)N2C(=O)c1ccccn1,-1.73%
2,CCc1nnc(NS(=O)(=O)c2ccc(NC(=S)NC(=O)/C=C/c3cccs3)cc2)s1,43.7% (active)
3,CCCNCc1cc(OCC)c(OCC(=O)Nc2ccccc2)cc1Br,44% (active)
4,CCN(C[C@H]1N[C@@](CC)(C(=O)OC)[C@H]2C(=O)N(C)C(=O)[C@@H]12)C(=O)Nc1ccc(F)cc1,-0.067%
5,COc1ccc(S(=O)(=O)N(C)C[C@@H]2Oc3ccc(NC(=O)CCN4CCOCC4)cc3CC(=O)N([C@@H](C)CO)C[C@@H]2C)cc1,-0.109%
6,O=C(C[C@H]1C[C@@H]2c3cc(NC(=O)C4CCC4)ccc3O[C@@H]2[C@H](CO)O1)NCCN1CCCCC1,0.001%
7,COc1ccc(/C(C)=N/NC(=O)c2ccc3nc[nH]c3c2)cc1,0.005%
8,COc1ccc(OC)c(NC(=O)CSc2nc(-c3ccccc3)cc(=O)[nH]2)c1,-0.146%
9,CN1c2ccc(C3=CCCCC3)cc2[C@@H]2[C@@H](CCN2S(=O)(=O)c2ccccc2F)[C@H]1CO,-0.132%
10,CO[C@@H]1CN(C)C(=O)c2cc(NS(=O)(=O)CC(F)(F)F)ccc2OC[C@H](C)N(C)C[C@H]1C,-0.229%
11,COc1ccc(Cn2c(-c3ccc(Cl)cc3)c[n+]3ccccc23)cc1,44% (active)
12,O=C(NCCc1c[nH]c2ccccc12)c1cc2ccccc2oc1=O,0.185%
13,COCC(=O)Nc1ccc2c(c1)OC[C@H](C)N(C(=O)COC)C[C@@H](C)[C@H](OC)CN(C)C2=O,0.165%
14,CN(CCc1cn[nH]c1)C(=O)CC1C(=O)NCCN1Cc1cccc(Oc2ccccc2)c1 (stereo unspecified),0.231%
15,C[C@@H]1CN([C@@H](C)CO)C(=O)c2cc(NC(=O)Cc3ccccc3)ccc2O[C@H]1CN(C)CC1CC1,0.206%
16,CCOc1ccc(CCNC(=O)Nc2ccccc2)cc1OCC,-0.025%
17,Cc1ccc(S(=O)(=O)N(C)C[C@@H]2OCCCC[C@@H](C)Oc3ccc(NS(=O)(=O)c4ccccc4)cc3C(=O)N([C@H](C)CO)C[C@@H]2C)cc1,-0.059%
18,O=C(NC1CCCCC1)N1CC2(C1)[C@H](c1ccccc1)[C@@H](CO)N2S(=O)(=O)Cc1ccccc1,-0.24%
19,O=C(CC(F)(F)F)N1C[C@H]2[C@@H](c3ccccc31)[C@H](CO)N2C(=O)Cc1ccccc1,-0.096%
20,C/C=C/c1cnc2c(c1)C(=O)N([C@@H](C)CO)C[C@@H](C)[C@@H](CN(C)S(=O)(=O)c1ccccc1F)O2,0.721%
21,O=C(CN1CCOCC1)NC[C@@H]1N[C@@H](CO)[C@@H]1c1ccc(-c2ccccc2)cc1,0.456%
22,Fc1ccc(/C=N/n2c(COc3ccccc3)n[nH]c2=S)cc1,0.702%
23,C[C@@H]1CN([C@@H](C)CO)S(=O)(=O)c2ccc(C3=CCCC3)cc2O[C@H]1CN(C)C(=O)CC1CC1,-0.028%
24,O=C(c1ccncc1)c1ccc([N+](=O)[O-])cc1,43.1% (active)
25,CC1(Cc2cccc(C#N)c2)C(=O)Nc2ccc(-c3cccc(C(F)(F)F)c3)cc21 (stereo unspecified),0.505%
26,Cc1ccc(S(=O)(=O)NCC(=O)NNC(=O)c2ccc(Br)cc2)cc1C,43.7% (active)

row,SMILES,"activity (Tm shift, normalised)"
1,CN(C)CC(=O)N1[C@H](CO)[C@@H](c2ccc(-c3cccc(C(=O)N(C)C)c3)cc2)[C@@H]1C#N,0.074%
2,CC(=O)N1c2ccc(S(=O)(=O)N3CCCC(C(=O)NCc4ccc(Cl)cc4)C3)cc2CC1C (stereo unspecified),0.095%
3,CC(C)NC(=O)N(C)C[C@H]1Oc2ccc(NC(=O)CCCCCC(=O)Nc3ccccc3N)cc2C(=O)N([C@@H](C)CO)C[C@@H]1C,-0.213%
4,O=S(=O)(ON(c1ccccc1)S(=O)(=O)c1ccccc1)c1ccccc1,1.68% (active)
5,CC(Sc1nncn1C)C(=O)Nc1cc(C(F)(F)F)ccc1N1CCOCC1 (stereo unspecified),43% (active)
6,O=C(Nc1ccccc1Cl)NC1(C(=O)N2CCOCC2)CCCCC1,-0.339%
7,COc1cccc(CN2CC3(CN(Cc4ccccn4)C3)c3c([nH]c4cc(OC)ccc34)[C@@H]2CO)c1,0.052%
8,CS(=O)(=O)Nc1cccc(C2=NN(S(=O)(=O)c3ccccc3)C(c3cccs3)C2)c1 (stereo unspecified),0.242%
9,CCCNC(=O)N1CC(=O)N2[C@H](CO)[C@H](c3ccc(C#Cc4cccc(OC)c4)cc3)[C@H]2C1,0.3%
10,CCn1c(-c2ccncc2)n[nH]c1=S,0.117%
11,O=C(CSc1nnc(-c2ccncc2)o1)Nc1cccc(Cl)c1,0.107%
12,Oc1ccc(-c2nncn2-c2ccccc2)cc1,43.1% (active)
13,O=S(=O)(c1ccccc1)N(Cc1cccc(F)c1)c1ccccc1,-0.239%
14,CO[C@@H]1CN(C)C(=O)c2cc(NC(=O)C3CCCC3)ccc2OC[C@@H](C)N(C(=O)Nc2ccc(C(F)(F)F)cc2)C[C@H]1C,-0.774%
15,O=C(NN1C(=O)C2C3C=CC(O3)C2C1=O)c1ccccc1 (stereo unspecified),1.65% (active)
16,O=C1C=C(c2ccccc2)CCC1,43.9% (active)
17,O=C1C[C@@](C(=O)NCC(F)(F)F)(c2ccc([N+](=O)[O-])cc2)[C@@H](c2ccc(CO)cc2I)N1C1CCCCC1,0.18%
18,COc1ccccc1C(=O)Nc1ccccc1C(=O)Nc1ccccc1,-0.098%
19,COc1ccccc1CNC(=O)C[C@H]1C[C@@H]2c3cc(NC(=O)c4ccc5c(c4)OCO5)ccc3O[C@@H]2[C@H](CO)O1,0.258%
20,C[C@@H]1CN([C@H](C)CO)C(=O)Cc2cc(NS(=O)(=O)c3cccs3)ccc2O[C@@H]1CN(C)C(=O)Nc1ccc(F)cc1,0.051%
21,CC(C)(C)C(=O)NCCCNc1ccc([N+](=O)[O-])cc1,43.5% (active)
22,COC(=O)C1=C(N)Oc2cc(C)[nH]c(=O)c2C1c1ccc(Cl)cc1 (stereo unspecified),-0.032%
23,Cc1ccc(NC(=O)CCC(=O)c2ccc(Br)cc2)cc1,0.05%
24,CC(C)NC(=O)N1[C@H](CO)[C@H](c2ccccc2)C12CN(C(=O)Cc1ccccc1)C2,-0.087%
25,O=C(c1cnn2ccccc12)N1CCc2ccccc21,-0.357%
26,Cc1ccc(C2=Nc3c(ccc4ccccc34)C(c3ccncc3)=NN2)cc1,44% (active)

row,SMILES,"activity (Tm shift, normalised)"
1,O=C(CN1CCCCCC1)NCCN1C(=O)S/C(=C\c2ccccc2Cl)C1=O,0.458%
2,O=C(CC(c1ccccc1)c1ccccc1)NCC(O)c1ccc([N+](=O)[O-])cc1 (stereo unspecified),-0.099%
3,Cc1ccc(S(=O)(=O)N[C@H]2CC[C@H](CC(=O)O)O[C@H]2CO)cc1,0.52%
4,O=C(COc1ccc(Cl)cc1)NCc1nnc(SCC(=O)NCC2CCCO2)o1 (stereo unspecified),42.9% (active)
5,CO[C@@H]1CN(C)C(=O)c2cc(NC(=O)c3ccccc3F)ccc2OC[C@H](C)N(C(C)=O)C[C@@H]1C,0.052%
6,C[C@H](CO)N1C[C@H](C)[C@H](CN(C)S(=O)(=O)c2cccs2)OCCCC[C@H](C)Oc2ccc(NC(=O)CCCN(C)C)cc2C1=O,-0.21%
7,C[C@H]1CCCCO[C@H](CN(C)S(C)(=O)=O)[C@@H](C)CN([C@@H](C)CO)C(=O)c2cc(NC(=O)C3CCCCC3)ccc2O1,-0.096%
8,O=C(C[C@H]1CC[C@@H]2[C@H](COC[C@@H](O)CN2C(=O)Nc2ccc(C(F)(F)F)cc2)O1)NCCc1ccncc1,-0.088%
9,C[C@H](CO)N1C[C@H](C)[C@H](CN(C)C)Oc2ncc(-c3ccncc3)cc2C1=O,-0.058%
10,Cc1cccc(C)c1OCC(=O)NC(Cc1c[nH]c2ccccc12)C(=O)O (stereo unspecified),-0.152%
11,O=C(N[C@H]1CC[C@@H](CCNS(=O)(=O)c2ccccc2)O[C@@H]1CO)c1cnccn1,-0.268%
12,CCC(=O)N1[C@@H](CO)[C@@H](c2ccc(C3=CCCC3)cc2)C12CN(C(=O)COC)C2,0.109%
13,COc1ccc(S(=O)(=O)Nc2ccc3c(c2)C(=O)N([C@H](C)CO)C[C@H](C)[C@@H](CN(C)Cc2ccccc2)OCCCC[C@@H](C)O3)cc1,-0.202%
14,O=C(N/C(=C\c1ccc(F)cc1)C(=O)N1CCCCCC1)c1ccccc1,-0.445%
15,COC(=O)[C@@H]1[C@@H](CO)[C@@H]2Cn3c(ccc(-c4ccc(OC)cc4)c3=O)[C@@H]2N1C,0.199%
16,Cc1ccc(NC(=O)Cn2c(C)csc2=O)cc1,-0.213%
17,C[C@H]1CN([C@@H](C)CO)S(=O)(=O)c2ccc(Br)cc2O[C@H]1CN(C)Cc1ccccn1,-0.079%
18,O=C(C[C@H]1C[C@H]2c3cc(NC(=O)Nc4ccc(F)cc4)ccc3O[C@H]2[C@@H](CO)O1)NCC1CC1,-0.077%
19,CCOc1ccc(/C=N\NC(=O)c2c(C)nc3cc(C)ccn23)cc1,-0.098%
20,COc1ccc(CNC(=O)CN2C(=O)c3ccccc3S2(=O)=O)cc1,0.05%
21,CCOC(=O)C1=C(CC)OC(N)=C(C#N)C1c1ccc(F)cc1F (stereo unspecified),43.8% (active)
22,O=[N+]([O-])c1ccc2oc(-c3cccc(O)c3)nc2c1,43.2% (active)
23,COc1ccccc1OCCOc1ccc(/C=C2\C(=N)N3N=C(C)SC3=NC2=O)cc1,-0.133%
24,O=C(CN1C(=O)NC2(CCCCCC2)C1=O)NC1CC1,-0.266%
